Screens deposited in PubChem BioAssay by several laboratories.
A selection: hits, their analogues and other compounds. The true share with any hit is near 1.3%.
Candida biofilm = kills Candida albicans biofilms | AID 834 | C. albicans biofilm + clotrimazole, Alamar Blue | hit rate 0.14% among 85,000 | inhibition, % at 6 µM;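 active = inhibition above 20%; inactive = inhibition below 20%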;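 note: preformed 24 hr biofilms exposed to compound for 48 hr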
S1P2 agonist = activates the human S1P2 receptor; O95136; S1P2-expressing cell line, agonist reporter read-out; activation, % at 4.5 µM; hit rate 0.46% among 97,000; in the data active = activation above about 16%
GALR2 blocker = antagonists of human galanin receptor 2 (GALR2). hit rate 0.39% among 140,000. inhibition, % at 4 µM. GALR2-expressing cells, antagonist mode. O43603. AID 828;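 note: cells stimulated with galanin 1-16 at roughly its EC80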
S1P2 antag = S1P2 (human) receptor antagonism; hit rate 0.21% among 97,000; cell-based S1P2 antagonist assay, inhibition at 5 uM; inhibition, % at 5 µM; O95136; AID 736; in the data active = inhibition above about 45%;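 note: CRE beta-lactamase reporter cells expressing human S1P2 stimulated with S1P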
GALR2 ag = GALR2 (human) receptor agonism. O43603. GALR2-expressing cells, agonist activation read-out. activation, % (test concentration not listed). hit rate 0.48% among 140,000. AID 803; in the data active = activation above about 5%, passing the limit was not always enough
Smad3 FoxH1 inh = Smad3 (human) transcription factor binding inhibition | hit rate 0.29% among 88,000 | P84022 | inhibition, % at 25 µM | TR-FRET Smad3/Dy647-FoxH1 peptide binding, europium anti-His;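 active = compounds that reduce the energy-transfer binding signal between the protein and its labelled peptide by more than half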
Target sequence (P84022 whole entry, looked up): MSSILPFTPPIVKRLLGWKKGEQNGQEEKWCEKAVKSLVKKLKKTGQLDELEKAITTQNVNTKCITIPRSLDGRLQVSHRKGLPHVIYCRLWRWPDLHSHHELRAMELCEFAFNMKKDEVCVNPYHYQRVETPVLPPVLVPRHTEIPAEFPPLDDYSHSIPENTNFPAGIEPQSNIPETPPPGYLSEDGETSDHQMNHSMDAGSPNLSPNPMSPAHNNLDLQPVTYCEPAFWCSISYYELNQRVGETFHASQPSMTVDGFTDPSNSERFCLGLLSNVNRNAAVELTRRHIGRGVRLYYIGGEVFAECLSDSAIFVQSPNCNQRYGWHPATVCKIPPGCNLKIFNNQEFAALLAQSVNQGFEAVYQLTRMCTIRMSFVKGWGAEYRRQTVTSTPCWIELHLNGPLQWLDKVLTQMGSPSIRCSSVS
GALR2 ant conf = GALR2 (human) antagonism confirmed. shares compounds with GALR2 blocker. GALR2-expressing cells, antagonist mode, inhibition. inhibition, % at 4 µM. hit rate 60% among 480;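 note: cells stimulated with galanin at about its EC80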
BLA inh counter = inhibits beta-lactamase reporter in GALR2 antagonist counterscreen | AID 867 | inhibition, % at 4.2 µM | hit rate 36% among 480 | shares compounds with GALR2 blocker | CHO NFAT-BLA reporter, beta-lactamase FRET, thapsigargin-stimulated;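 active = inhibition above the mean inhibition across tested compounds plus 3 SD, cut at about 27% in these data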
Of the large screens only hits and unclear results are named; the others gave an inactive call (follow-up assays come after a bar, where shown). Cut-off read from the data, not from the text of the source, unless noted: active = inhibition above about 27%; inactive = the rest.

N#CC(C#N)=C1C=CC=CN1/C(=C\c1ccccc1Cl)C(=O)c1ccccc1	GALR2 blocker 73 (no result: Candida biofilm, S1P2 agonist, S1P2 antag, Smad3 FoxH1 inh) | GALR2 ant conf 89 | BLA inh counter 99
COc1ccc(Nc2cc(C(=O)NCCCN3CCN(C)CC3)c3ccccc3n2)cc1	none
c1ccc(-c2ccc(-c3ccc(C4=NCCN4)cc3)o2)cc1	none (no result: Candida biofilm, S1P2 agonist, GALR2 blocker, S1P2 antag, GALR2 ag)
CC(C)Oc1ccc(C(=O)Nc2ccc(Cl)c(S(=O)(=O)Nc3ccc(Cl)cc3)c2)cc1	none (no result: Candida biofilm, S1P2 agonist, S1P2 antag, Smad3 FoxH1 inh)
COc1cccc(C2C(C(=O)Nc3ccccc3)=C(C)N=c3s/c(=C/c4ccc(OCC(=O)O)cc4)c(=O)n32)c1 (configuration not stated)	none (no result: Candida biofilm, S1P2 agonist, S1P2 antag, Smad3 FoxH1 inh)
COc1ccc(Cl)cc1NC(=O)C(C)Sc1nncn1C (configuration not stated)	none
CCCC(CCC)=NNC(=O)CN(Cc1ccccc1)S(=O)(=O)c1ccccc1	none (no result: Candida biofilm, S1P2 agonist, S1P2 antag, Smad3 FoxH1 inh)
COC(=O)Nc1ccc2c(c1)N(C(=O)CCN1CCN3CCCC3C1)c1ccccc1S2 (configuration not stated)	none
CCOC(=O)N1CCN(c2ncnc3c2[nH]c2ccc(F)cc23)CC1	GALR2 blocker 38, S1P2 antag 58 (no result: Candida biofilm, Smad3 FoxH1 inh) | GALR2 ant conf 47 | BLA inh counter inactive
CCNCCNc1ccc(Cl)cc1[N+](=O)[O-]	none (no result: Candida biofilm, Smad3 FoxH1 inh)
Cc1ccc(NC(=O)CCc2ccc(S(=O)(=O)NC3CCCCC3)cc2)cc1	none (no result: Candida biofilm, Smad3 FoxH1 inh)
CCCCOc1ncnc2c1[nH]c1ccccc12	GALR2 blocker 36 | GALR2 ant conf 45 | BLA inh counter inactive
Cc1ccc(NS(=O)(=O)c2ccc(CCC(=O)NC3CC3)cc2)cc1	GALR2 blocker 28 | GALR2 ant conf inactive | BLA inh counter inactive
Cc1cc(C)c(S(=O)(=O)N2CCN(C)CC2)c(C)c1	none
Cc1cc(C(=O)CSc2nc3ccccc3[nH]2)c(C)n1CC1CCCO1 (configuration not stated)	GALR2 blocker 43, S1P2 antag 66 | GALR2 ant conf 34 | BLA inh counter inactive
CCc1c(O)c2c(c(O)c1C(C)=O)C(=O)c1c(cc(O)c(C(=O)O)c1C(=O)O)C2=O	none (no result: Candida biofilm, S1P2 agonist, GALR2 blocker, S1P2 antag, GALR2 ag)
CC1(C)OC(=O)N(CCc2ccccc2)C1(C)O (configuration not stated)	GALR2 blocker 31 (no result: S1P2 agonist, S1P2 antag) | GALR2 ant conf inactive | BLA inh counter inactive
COc1ccc(-c2cc(-c3ccccc3)c(C#N)c(S(C)(=O)=O)n2)cc1	none
Cc1ccc(NC(=O)/C=C/c2ccc([N+](=O)[O-])s2)c(C)c1	GALR2 blocker 33 (no result: Candida biofilm, S1P2 agonist, S1P2 antag, Smad3 FoxH1 inh) | GALR2 ant conf 54 | BLA inh counter 55
CCCCOc1ncnc2c1[nH]c1ccc(F)cc12	GALR2 blocker 37, S1P2 antag 63 | GALR2 ant conf 35 | BLA inh counter inactive
Cc1cccc(-c2c3c(=O)n(C)c(=O)n(C)c3cn2CC2CCCO2)c1 (configuration not stated)	none
Cn1c(C[C@@H](O)c2nc3ccccc3n2C)nc2ccccc21	none (no result: Candida biofilm, S1P2 agonist, GALR2 blocker, S1P2 antag, GALR2 ag)
COC(=O)C1=C(C)N(Cc2ccco2)C(=O)N[C@H]1c1ccc(Br)cc1	none (no result: Candida biofilm, S1P2 agonist, S1P2 antag, Smad3 FoxH1 inh)
Nc1ccc2nc(-c3cccs3)[nH]c2c1	GALR2 blocker 28 | GALR2 ant conf inactive | BLA inh counter inactive
Cc1cccc(NC(=O)/C=C/c2ccc([N+](=O)[O-])s2)c1	GALR2 blocker 32 (no result: Candida biofilm, S1P2 agonist, S1P2 antag, Smad3 FoxH1 inh) | GALR2 ant conf 46 | BLA inh counter 47
COC(=O)Nc1ccc2c(c1)N(C(=O)CCN1CCN3CCCC3C1)c1ccccc1CC2 (configuration not stated)	GALR2 blocker 28 (no result: Candida biofilm, S1P2 agonist, S1P2 antag, Smad3 FoxH1 inh) | GALR2 ant conf inactive | BLA inh counter inactive
Cc1ccc(SC(C)C(=O)Nc2ccccc2C(=O)N2CCOCC2)cc1 (configuration not stated)	GALR2 blocker 32 (no result: Candida biofilm, Smad3 FoxH1 inh) | GALR2 ant conf inactive | BLA inh counter inactive
Cc1cc(N2C(=O)C=CC2=O)c([N+](=O)[O-])cc1C	GALR2 blocker 45 (no result: Candida biofilm, S1P2 agonist, S1P2 antag, Smad3 FoxH1 inh) | GALR2 ant conf 46 | BLA inh counter 71
COc1ccccc1S(=O)(=O)Nc1ccc2cn[nH]c2c1	GALR2 blocker 27 (no result: Candida biofilm, S1P2 agonist, S1P2 antag, Smad3 FoxH1 inh) | GALR2 ant conf inactive | BLA inh counter inactive
Cc1cc2nc([C@H](C)C(=O)c3ccc(Cl)cc3)c(=O)[nH]c2cc1C	none (no result: Candida biofilm, S1P2 agonist, GALR2 blocker, S1P2 antag, GALR2 ag)
